# Measured values published in PubChem BioAssay AID504613 (National Center for Advancing Translational Sciences (NCATS), 2011).
# The source made the active and inactive calls.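 The calls were made as follows: active = clear growth inhibition over 72 hours in leukemia cell lines carrying a fused MLL gene, giving a fitted IC50; inactive = the rest.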
# Experiment: Confirmation of Inhibitors Targeting the Menin-MLL Interaction in MLL Related Leukemias: Confirmation in an MLL leukemia cell growth assay
# Conditions: MV4-11 MLL-AF4 leukemia growth, MTT absorbance, 72 h; series mostly up to 50 µM
# Text: qHTS Assay for Inhibitors Targeting the Menin-MLL Interaction in MLL Related Leukemias NIH Chemical Genomics Center [NCGC] NIH Molecular Libraries Probe Centers Network [MLPCN] MLPCN Grant: MH084875-01A1 Assay Submitter (PI): Jolanta Grembecka, Tomasz Cierpicki, University of Virginia Translocations of the MLL (Mixed Lineage Leukemia) gene are frequently found in human leukemias affecting both children and adults. Fusion of MLL to one of more than 60 genes results in generation of oncogenic proteins upregulating Hox genes, which are vital to blood cell development. Patients harboring fusion of the MLL gene suffer from aggressive leukemias and respond poorly to available therapies. All of the oncogenic fusion proteins have a preserved N-terminal fragment of MLL that has been identified to interact with menin. It has been recently discovered that association with menin is critical to the leukemogenic activity of the MLL fusion oncoproteins. […] We have developed and optimized a fluorescence polarization-based assay for the identification of Menin-MLL inhibitors. […]
# Inhibition of cell proliferation in the MLL leukemia cells: MV4-11 (MLL-AF4), ML-2 (MLL-AF6) KOPN-8 (MLL-ENL) induced by compound measured after 72h treatment, as detected by the MTT cell viability assay. […] Plates were read for absorbance at 570 nm using a PHERAstar BMG microplate reader. […]
row,Structure (SMILES),IC50
1,N#Cc1ccc(OCCCN2CCC(C(O)c3ccccc3)CC2)cc1 (configuration not stated),inactive
2,N#Cc1ccc(OCCCN2CCC(C(O)(c3ccccc3)C3CCCC3)CC2)cc1 (configuration not stated),12.8 µM (active)
